# Data as given in PubChem BioAssay (NCI).
# Compounds without any hit were thinned out: in the full panel of roughly 83,000, 20% have a hit.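 Step 1: grow cells in 96-well plates. Step 2: add test compound at a single concentration. Step 3: incubate 48 h. Step 4: record percent growth.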 Unmarked numbers belong to inactive results. Active and inactive are the calls of the source. The calls were made as follows: active = growth percent below 10; inactive = the rest.
# Legend:
# Experiment in all cases: NCI-60 one-dose screen, 48 h (100 = growth as untreated, 0 = no growth, -100 = all killed)
# Settings in all cases: 10 µM unless noted
# NCI-H23 lung = test system: NCI-H23 lung
# NCI-H226 lung = test system: NCI-H226 lung
# NCI-H322M lung = test system: NCI-H322M lung
# HOP-62 NSCLC = test system: HOP-62 NSCLC
# NCI-H460 lung = test system: NCI-H460 lung
# HOP-92 NSCLC = test system: HOP-92 NSCLC
# NCI-H522 lung = test system: NCI-H522 lung
# A549/ATCC NSCLC = test system: A549/ATCC NSCLC
# 786-0 renal = test system: 786-0 renal
# COLO 205 colon = test system: COLO 205 colon
Compound,growth (NCI-H23 lung),growth (NCI-H226 lung),growth (NCI-H322M lung),growth (HOP-62 NSCLC),growth (NCI-H460 lung),growth (HOP-92 NSCLC),growth (NCI-H522 lung),growth (A549/ATCC NSCLC),growth (786-0 renal),growth (COLO 205 colon)
COc1cc2ncnc(Nc3ccc(F)c(Cl)c3)c2cc1OCC(=O)N1CCN(c2ccccc2)CC1,88%,92.5%,34%,103%,95.6%,86.8%,79.9%,82.9%,85.6%,112%
CC1CCN(S(=O)(=O)c2ccc(S(=O)(=O)N3CCCC(c4nc5c(nnn5Cc5cccc(Cl)c5)c(=O)[nH]4)C3)cc2)CC1 (centres undefined),65.4%,75.2%,61.3%,57.2%,23.9%,56%,33.7%,64.8%,64.4%,91.3%
CC1=C([Se]CC(OC(=O)CC[Se]c2ccccc2)C(=O)NC(C)(C)C)C(=O)c2ccccc2C1=O (centres undefined),-45.6% (active),-49.4% (active),-51.9% (active),-36.1% (active),-49.2% (active),-74.5% (active),-38.7% (active),-1.39% (active),-90.2% (active),-90.1% (active)
Cc1c(O)cc(-c2cnc(Nc3ccccc3)s2)c(O)c1C,87.1%,98.6%,96.6%,97.4%,99.3%,–,83.4%,93.1%,107%,107%
Cc1cccc(/C=C2\CN(C(=O)OC(C)(C)C)C/C(=C\c3cccc(C)c3)C2=O)c1,92.7%,99.6%,95.8%,96.9%,110%,87.3%,63.8%,97.4%,94.6%,115%
CN(c1cc2ncc(=O)[nH]c2cc1NC(N)=NCc1ccc(Cl)cc1)C1CCCCC1,88.1%,72.8%,84.5%,80.8%,40.3%,–,30.5%,89.3%,68.5%,-63.6% (active)
COC12C=C/C(=C(/C(=O)OCc3ccncc3)C(=O)CCCCCCCCC3(OC)C=C/C(=C(/C(=O)OCc4ccncc4)C(=O)CCCCCCCC1)O3)O2,-61.1% (active),-64.7% (active),-63.2% (active),16.7%,1.88% (active),–,-41% (active),9.15% (active),-50.9% (active),-25% (active)
N#CC1=C(N)Oc2c(ccc3ccccc23)C1c1ccccc1 (centres undefined),25.7%,61.6%,55.6%,12.8%,6.31% (active),–,-15.8% (active),10.8%,13.5%,-49.8% (active)
O=C(NNC(=O)c1ccc(NC(=O)c2ccccn2)cc1)Nc1ccc([N+](=O)[O-])cc1,106%,94.2%,95.7%,96.1%,107%,96.7%,100%,100%,96.5%,114%
c1ccc2cc(C[n+]3ccn(CCCCCCCCCCn4cc[n+](Cc5ccc6ccccc6c5)c4)c3)ccc2c1,5.67% (active),39.5%,34.5%,-4.86% (active),11%,-23.6% (active),-72.3% (active),18.5%,35.6%,-81.1% (active)
Cc1sc2nc(NCCc3c[nH]c4ccc(Cl)cc34)[nH]c(=O)c2c1C,61.6%,70.6%,61.2%,34.7%,18.6%,46%,-23.9% (active),0.107% (active),56.5%,22.3%
CCCCNC(=O)Oc1ccc(/C(=C(/C)Cc2ccc(OC)cc2)c2ccc(OCCN3CCCC3)cc2)cc1,85.9%,94.7%,81.6%,–,17.7%,49%,55.5%,48.7%,59.8%,-57.4% (active)
O=CN1N=C(c2cccc(Nc3ccnc4cc(Cl)ccc34)c2)CC1c1ccccc1 (centres undefined),4.34% (active),38.3%,71.8%,–,7.29% (active),18.9%,-25.8% (active),21.3%,18.9%,-40.9% (active)
COc1ccc(/C=C(\C#N)n2nnc3cc(Cl)ccc32)cc1,8.62% (active),12.8%,6.1% (active),–,1.99% (active),-2.3% (active),-15.7% (active),14.4%,-16.7% (active),-13.2% (active)
COc1ccc(C/C(C)=C(/c2ccc(OCCN(C)C)cc2)c2ccc(OC(=O)NCc3ccccc3)cc2)cc1,83.1%,97.7%,80.8%,–,22.9%,38.2%,50.4%,55%,61.1%,20.4%
Nc1ncnc2c1C(c1ccc(Br)cc1)c1sc3c(F)cccc3c1O2 (centres undefined),88.5%,81.5%,95.9%,–,92.1%,91.7%,84.2%,99.3%,99.9%,106%
Cc1nc2sc(C(=O)Nc3ccc(Br)cc3)c(N)c2cc1C(O)c1ccccc1 (centres undefined),61.1%,68%,90.4%,67.5%,69%,–,60.5%,64.4%,81%,64.5%
CC1CN(S(=O)(=O)c2oc(-c3ccc(Cl)cc3)nc2C#N)CC(C)O1 (centres undefined),77.8%,87.4%,97.9%,–,103%,76.3%,-16.2% (active),100%,79%,2.95% (active)
C=C1C(=O)O[C@H]2[C@H]1CC/C(COC(=O)C(=O)c1cn(C)c3ccc(Cl)cc13)=C\CC[C@@]1(C)O[C@@H]21,-60.1% (active),-71.4% (active),-68.9% (active),–,-69.8% (active),-82.9% (active),-65.8% (active),-62.5% (active),-97.6% (active),-64.7% (active)
Cc1ccc(C2=Nc3c(N)ncnc3NC(c3cccc(Nc4ccnc5cc(C(F)(F)F)ccc45)c3)C2)cc1 (centres undefined),44.3%,59.8%,67.2%,–,21.2%,2.86% (active),30.6%,24.6%,42.6%,9.89% (active)
CCn1cc(C(=O)NNC(=S)Nc2ccc(C)cc2)c(=O)c2ccc(C)nc21,102%,90.1%,80.4%,108%,101%,–,97.3%,91.6%,102%,116%
Cc1cc(S(=O)(=O)/N=C(\N)n2nc(C)c(C)c2C)c(SCc2ccccc2)cc1Cl,54.6%,78.6%,86.2%,–,81.2%,50.3%,17.2%,52.9%,77.2%,114%
Oc1c(I)cc(I)cc1CNCCN(Cc1ccccn1)Cc1ccccn1,-14% (active),-65.1% (active),-30.4% (active),-65.1% (active),-56.5% (active),–,-27.6% (active),-33.3% (active),-95.2% (active),-34.6% (active)
CC(C)(C)CC(C)(C)NC(=O)Nc1ncccc1OCc1ccccc1,86.4%,91.6%,86.3%,97.1%,106%,–,70.7%,89.8%,98.5%,105%
Cn1c(I)c(C#CCO[Si](C)(C)C(C)(C)C)c(=O)[nH]c1=O,96.4%,108%,95.5%,–,106%,59.4%,74.2%,107%,99%,82.7%
O=C(/C=C/c1ccccc1)Nc1ncc(Cc2ccccc2Cl)s1,51.8%,48.6%,33.8%,18.9%,14.1%,–,-11.2% (active),30.8%,45.7%,2.14% (active)
CCCCCCCCCc1ccc(OCCOCCOCCOCCOCCOCCOCCOCCOCCO)cc1,7.69% (active),17.3%,57.3%,128%,11.2%,–,-9.88% (active),17.3%,27.4%,109%
CCc1ccc(CCCC(=O)O)cc1,96.5%,95.1%,101%,87%,108%,–,89.9%,97.7%,95.4%,112%
